Compound activity deposited in PubChem by several laboratories.
CYP2C19 inhib – human CYP2C19 inhibition | actives 21% (n = 96,000) | CYP2C19 Supersomes, luciferin-H EGE luminescence, 30 min | P33261 | AID 778 | inhibition, % at 5 µM;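 active = CYP2C19 inhibition above a set limit at 5 µM in the primary screen, cut at about 50% in these data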
MRP-1 activ – MRP-1 activation. H69AR cells + doxorubicin, viability rescue, CellTiter-Glo. viability increase, % at 10 µM. actives 0.61% (n = 140,000). AID 799;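 active = viability gain under doxorubicin at or above a set limit, the compound median plus 3 SD, cut at about 4.7% in these data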;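 note: MRP-1 overexpressing cells given doxorubicin 25 µM after compound pretreatment; 18-22 h compound pretreatment then 72 h with doxorubicin before readout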
CYP2C9 act – increases human cytochrome P450 2C9 activity; AID 1024; actives 1.4% (n = 96,000); activation factor at 5 µM; P11712; recombinant CYP2C9, luciferin-H conversion, luminescence; stronger effect = higher value; factor 1 = untreated enzyme, 0 = blocked;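 active = activation factor of 2 or more for CYP2C9 at a 5 µM dose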
Target sequence (P11712 whole entry, looked up): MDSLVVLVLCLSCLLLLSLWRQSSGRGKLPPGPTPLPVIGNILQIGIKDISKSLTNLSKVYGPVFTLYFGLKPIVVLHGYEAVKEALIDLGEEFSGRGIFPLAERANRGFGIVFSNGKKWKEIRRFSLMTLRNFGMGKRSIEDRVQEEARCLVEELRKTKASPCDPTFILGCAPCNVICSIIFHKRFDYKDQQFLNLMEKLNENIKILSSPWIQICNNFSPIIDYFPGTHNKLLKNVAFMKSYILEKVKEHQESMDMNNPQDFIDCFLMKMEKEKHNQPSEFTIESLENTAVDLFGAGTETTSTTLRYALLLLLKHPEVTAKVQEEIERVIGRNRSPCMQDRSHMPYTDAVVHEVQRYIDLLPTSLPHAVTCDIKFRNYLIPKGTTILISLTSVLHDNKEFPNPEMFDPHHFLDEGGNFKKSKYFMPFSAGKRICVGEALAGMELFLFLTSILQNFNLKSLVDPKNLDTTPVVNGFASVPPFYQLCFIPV
CYP2C19 act – cytochrome P450 2C19 (human) activation; activation factor at 5 µM; recombinant CYP2C19, luciferin-H EGE luminescence; stronger effect = higher value; 0 = fully inhibited enzyme, 1 = untreated enzyme; 96,000 tested, under 10 active; AID 1025;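 active = activation factor of at least 2 at 5 µM in the primary screen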
MRP reversal – compounds reversing MRP-mediated drug resistance; AID 602; actives 0.04% (n = 85,000); H69AR cells + 2 uM doxorubicin, CellTiter-Glo, 72 h; differential viability (reversal), % at 10 µM;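 active = viability drop by adding the cancer drug above about 55%, with treated viability meeting a 40% cutoff, limit read from the data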;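 note: larger differential means the compound sensitizes cells more to doxorubicin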
CYP2C9 inhib – inhibitors of human CYP2C9 | CYP2C9 Supersomes, luciferin-H conversion, luminescence | P11712 | inhibition, % at 5 µM | actives 20% (n = 96,000);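 active = blocking of liver enzyme CYP2C9 beyond about 50% at 5 µM, limit read from the data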
Hits are given with their value. A selection: hits, their analogues and other compounds. The true share with any hit is near 21%.

CCc1cccc(Nc2cc(C)nc3nc(C)nn23)c1 was read as MRP-1 activ inactive and MRP reversal inactive.
For Cc1ccc(NS(=O)(=O)c2cc(C(=O)NCCSC3CCCCC3)ccc2C)cc1 the results were CYP2C19 inhib inactive, MRP-1 activ inactive, CYP2C9 act inactive, CYP2C19 act inactive and CYP2C9 inhib 54.
Screening CCCCCn1c(N)c(-c2nc3ccccc3s2)c2c([N+](=O)[O-])nn(CC)c(=O)c21 returned CYP2C19 inhib inactive, MRP-1 activ inactive, CYP2C9 act inactive, CYP2C19 act inactive and CYP2C9 inhib 72.4.
Brc1ccccc1OCCCn1cnc2ccccc21 was read as CYP2C19 inhib 58.2, MRP-1 activ inactive, CYP2C9 act inactive, CYP2C19 act inactive, MRP reversal inactive and CYP2C9 inhib 60.0.
Screening CCOC(=O)c1cnc2ccc(C)cc2c1Sc1ccccc1C(=O)OC returned CYP2C19 inhib inactive, MRP-1 activ inactive, CYP2C9 act inactive, CYP2C19 act inactive and CYP2C9 inhib inactive.
For Cn1nc(C(F)(F)F)c(/C=N/OC(=O)c2ccccc2Cl)c1SCc1ccc(Cl)cc1 the results were CYP2C19 inhib 54, MRP-1 activ inactive, CYP2C9 act inactive, CYP2C19 act inactive and CYP2C9 inhib 77.
CC1(C)Cc2c(sc3nc4n(c(=N)c23)CCC4)CO1 was read as CYP2C19 inhib inactive, MRP-1 activ inactive, CYP2C9 act inactive, CYP2C19 act inactive, MRP reversal inactive and CYP2C9 inhib inactive.
CCCn1c(=O)c2ccccc2n2c(SCc3cc(=O)n4ccsc4n3)nnc12 was read as MRP reversal inactive.
N#Cc1c(NC(=O)CSc2nc(-c3ccccc3)cc(C(F)(F)F)n2)sc2c1CCC2 was read as MRP-1 activ inactive.
Screening CCN(CC)C(=O)c1cn(CC)c(=O)c2cc(OC)c(OC)cc12 returned CYP2C19 inhib inactive, MRP-1 activ inactive, CYP2C9 act inactive, CYP2C19 act inactive, MRP reversal inactive and CYP2C9 inhib inactive.
CCOc1ccc(NS(=O)(=O)c2ccc3[nH]cc(C(=O)NC(C)CC)c(=O)c3c2)cc1 (stereo not given) was read as MRP-1 activ inactive and MRP reversal inactive.
Screening Cn1c(=O)c2c(-c3ccc(C(C)(C)C)cc3)n(N3CCOCC3)cc2n(C)c1=O returned CYP2C19 inhib inactive, MRP-1 activ inactive, CYP2C9 act inactive, CYP2C19 act inactive, MRP reversal inactive and CYP2C9 inhib inactive.
For O=S1CCCSC1c1cccnc1 (stereo not given) the results were CYP2C19 inhib inactive, MRP-1 activ inactive, CYP2C9 act inactive, CYP2C19 act inactive, MRP reversal inactive and CYP2C9 inhib inactive.
CC1CCC(C(C)C)C(OC(=O)COC(=O)c2cccn2C)C1 (stereo not given) was read as CYP2C19 inhib 91, MRP-1 activ inactive, CYP2C9 act inactive, CYP2C19 act inactive, MRP reversal inactive and CYP2C9 inhib 80.
`CCC1=NN(C(=O)CCc2ccccc2O)C(O)(C(F)(F)F)C1` (stereo not given) gave MRP-1 activ inactive.
For COc1ccc(NC(=O)CN2C(=O)C(C)Oc3ccccc32)cc1 (stereo not given) the results were CYP2C19 inhib inactive, MRP-1 activ inactive, CYP2C9 act inactive, CYP2C19 act inactive and CYP2C9 inhib inactive.
Screening CCOC(=O)N1CCN(C(=O)c2ccc3c(SCC(=O)O)c4c(nc3c2)CCC4)CC1 returned CYP2C19 inhib inactive, MRP-1 activ inactive, CYP2C9 act inactive, CYP2C19 act inactive, MRP reversal inactive and CYP2C9 inhib inactive.
Screening COc1cccc(-n2c(=O)c3cc(OC)c(OC)cc3n(CC(=O)Nc3cc(C)[nH]n3)c2=O)c1 returned MRP-1 activ inactive.
Screening Cc1ccc(-n2c(SCC(=O)Nc3ccc(N4CCOCC4)cc3)nc3ccccc3c2=O)cc1 returned MRP-1 activ inactive.
COc1ccc(-c2noc(CSc3nc4ccccc4c(=O)n3-c3ccccc3)n2)cc1OC was read as CYP2C19 inhib inactive, MRP-1 activ inactive, CYP2C9 act inactive, CYP2C19 act inactive, MRP reversal inactive and CYP2C9 inhib 69.
COc1ccc(NC(=O)CN2CCOCC2)cc1 was read as CYP2C19 inhib inactive, MRP-1 activ inactive, CYP2C9 act inactive, CYP2C19 act inactive and CYP2C9 inhib inactive.
Screening O=C(c1ccc(-n2cnnn2)cc1)N1CCCCC1 returned MRP-1 activ inactive and MRP reversal inactive.
`Cc1cc(Cl)c(OCCCCNC(C)(C)C)c(Br)c1` gave MRP-1 activ inactive.
CCC(=O)Oc1ccc(C2N(C(=O)CC)CCN2S(=O)(=O)c2ccc(C)cc2)cc1OC (stereo not given) was read as CYP2C19 inhib inactive, MRP-1 activ inactive, CYP2C9 act inactive, CYP2C19 act inactive, MRP reversal inactive and CYP2C9 inhib inactive.
CCn1c(NN)nc2sc3c(c2c1=O)CCC3 was read as CYP2C19 inhib 75, MRP-1 activ inactive, CYP2C9 act inactive, CYP2C19 act inactive, MRP reversal inactive and CYP2C9 inhib 79.
`CCc1ccccc1N(C(=O)Cn1nnc2ccccc21)C(C(=O)NCCOC)c1ccco1` (stereo not given) gave CYP2C19 inhib 61, MRP-1 activ inactive, CYP2C9 act inactive, CYP2C19 act inactive, MRP reversal inactive and CYP2C9 inhib 56.
`Cc1ccc(NC(=O)CNC(=O)c2cccs2)cc1S(=O)(=O)Nc1ccc(Cl)cc1` gave MRP-1 activ 7.0.
Cc1nc2ccc(S(=O)(=O)NCC(=O)NCc3ccc4c(c3)OCO4)cc2s1 was read as CYP2C19 inhib inactive, MRP-1 activ inactive, CYP2C9 act inactive, CYP2C19 act inactive, MRP reversal inactive and CYP2C9 inhib inactive.
CN(CC(=O)NC1CCCCC1)S(=O)(=O)c1ccc(Cl)cc1 was read as CYP2C19 inhib inactive, MRP-1 activ inactive, CYP2C9 act inactive, CYP2C19 act inactive, MRP reversal inactive and CYP2C9 inhib inactive.
Screening CC(C)Sc1nc2c(c(=O)[nH]1)C(c1cccs1)C1=C(CC(C)(C)CC1=O)N2 (stereo not given) returned CYP2C19 inhib inactive, MRP-1 activ inactive, CYP2C9 act inactive, CYP2C19 act inactive, MRP reversal inactive and CYP2C9 inhib 68.
For CCc1nc(SCC(=O)Nc2nccs2)c2oc3ccccc3c2n1 the results were CYP2C19 inhib inactive, MRP-1 activ inactive, CYP2C9 act inactive, CYP2C19 act inactive, MRP reversal inactive and CYP2C9 inhib 75.7.
CCOC(=O)c1ccc(S(=O)(=O)N2CCN(CC(=O)NC(=O)NC(C)(C)C)CC2)cc1 was read as CYP2C19 inhib inactive, MRP-1 activ inactive, CYP2C9 act inactive, CYP2C19 act inactive and CYP2C9 inhib 72.4.
For CCCCOc1ccc(C(C)NC(=O)C2CCCN(S(=O)(=O)CCC)C2)cc1 (stereo not given) the results were MRP-1 activ inactive.
